ClpP mod: qHTS Assay for Activators of ClpP | Potency, µM (top dose mostly 57.5 µM), for inactives: at the highest dose activity change, negative = active | hit rate 1.9% among 340,000 | purified B. subtilis ClpP, FRET peptide cleavage, 20 min; active = well fitted falling curve with a large enough effect; inconclusive = small, poorly fitted or top-dose-only effect; inactive = no such curve, though single readings can be large or run the other way; also: the source files actives as falling curves though it sought activators and does not explain the sign; nearly all actives have a fitted effect of over 65% in size
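Purified B. subtilis ClpP, 10 microg/mL final in Tris/HCl pH8 with KCl, BSA, glycerol and Tween-20, cleaved an Abz/nitrotyrosine-quenched decapeptide. Fluorescence (ex 320, em 430) was read at 0 and 20 min at room temperature. Delta was normalized to 5.8 microM ADEP and DMSO/no-enzyme controls.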
GALK inhibitor: qHTS Assay for Inhibitors of Human Galactokinase (GALK) | P51570 | Purified GALK, Kinase-Glo residual ATP luminescence | Potency, µM (series often up to 57.5 µM), for the others: at the highest dose activity change, negative = inhibition, actives largely listed as inhibitors | hit rate 0.007% among 270,000 | AID 1868, 2009; also: % is scaled to controls: 0 for no effect and ±100 for the full control effect
Target sequence (P51570 whole entry, looked up): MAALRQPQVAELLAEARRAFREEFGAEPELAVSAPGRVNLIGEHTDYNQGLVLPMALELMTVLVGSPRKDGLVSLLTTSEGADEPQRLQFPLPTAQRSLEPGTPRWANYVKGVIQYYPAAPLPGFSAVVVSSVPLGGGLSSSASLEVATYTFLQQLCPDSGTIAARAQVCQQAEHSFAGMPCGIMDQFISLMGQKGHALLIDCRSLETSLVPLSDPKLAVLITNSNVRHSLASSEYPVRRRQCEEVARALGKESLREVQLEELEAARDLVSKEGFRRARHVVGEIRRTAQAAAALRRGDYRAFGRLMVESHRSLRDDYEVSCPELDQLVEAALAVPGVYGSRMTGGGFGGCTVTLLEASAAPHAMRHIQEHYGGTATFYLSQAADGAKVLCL
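Galactose (100 uM) and ATP (35 uM) were turned over by 5 nM GALK for 1 h at RT. Kinase-Glo Plus then converted the remaining ATP into a luminescent signal.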
USP2a block: qHTS Assay for Inhibitors of Ubiquitin-specific Protease USP2a Using CHOP2 as the Reporter; Ubiquitin carboxyl-terminal hydrolase 2 (Homo sapiens), O75604; USP2 core, Ub-CHOP2 coupled fluorogenic reporter, 485/531; Potency, µM (titrated, usually from 38.3 µM), for inactives: top-dose activity change, negative = inhibition, most hits filed as inhibitors; hit rate 0.01% among 330,000; AID 463254, 2010;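 also: plate controls were DMSO wells for no effect and full inhibition by NEM control for full effect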
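USP2 core (10nM final) preincubated 30min RT with compound in 20mM Tris-HCl pH 8.0, 2mM CaCl2, 2mM beta-mercaptoethanol, 0.05% CHAPS; 25nM Ub-CHOP2 plus 25nM reporter substrate added, fluorescence (Ex485/Em531) read after 60min.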
Eya2 phos inh: qHTS Assay for Inhibitors of the Phosphatase Activity of Eya2 | Protein phosphatase EYA2 (Homo sapiens), O00167 | recombinant Eya2, OMFP fluorescence dephosphorylation (OMFP is methylfluorescein phosphate) | Potency, µM (top dose mostly 76.9 µM), for inactives: top-dose activity, negative = inhibition, hits mostly inhibitors | hit rate 0.006% among 330,000 | AID 488837, 2010; also: % is scaled to controls: 0 for no effect and ±100 for the full control effect
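Eya2 protein (added as 0.2 uM solution) was preincubated with compound for 10 min at ambient temperature in 50 mM HEPES pH 7.5, 50 mM NaCl, 5 uM MgCl2, 0.05% BSA, 1 mM DTT. OMFP (added at 50 uM) then reacted 10 min; fluorescence read at 485/525 nm.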
* hit, by the source's call; ? = inconclusive; nt = not tested or not shown. This is one part of a sample in which hits are shown more often than they occur. Unless noted, calls follow the shape of the dose curve; as a rule, active = well fitted inhibition curve with a large enough effect; inconclusive = small, poorly fitted or top-dose-only effect, or effect the other way; inactive = flat fitted curve, though single readings scatter. Potency is read from the fitted curve at half-maximal effect.

SMILES	ClpP mod	GALK inhibitor	USP2a block	Eya2 phos inh
CCN(CC)Cc1c(O)ccc2c(=O)c(Oc3ccccc3OC)c(C)oc12	4%	0%	2%	2%
Cc1cc(=O)oc2cc(OCC(=O)NCCCN3CCOCC3)ccc12	28µM*	4%	nt	nt
Cc1c(C(=O)N2CCCC2)oc2c1-c1nn(CC(=O)NCCCOC(C)C)cc1CC2	-8%	4%	0%	0%
Cc1ccc(-c2cc(C(=O)N3N=C(C(F)F)CC3(O)C(F)F)c3ccccc3n2)cc1C (stereo not given)	25µM*	0%	-9%	10%
COc1cccc2c(=O)c(C(=O)O)c[nH]c12	22µM*	-3%	1%	23%
O=C(Nc1ccnn1C1CCN(C/C=C/c2ccccc2)CC1)c1ccccc1Cl	-23%	-4%	-10%	-5%
COCc1cc(C)n(CC(=O)Nc2ccccc2OC)c(=O)c1C#N	?	3%	-1%	5%
CC1CCCCN1Cc1c(O)ccc2c(=O)c(-c3ccc(Cl)cc3)coc12 (stereo not given)	13µM*	2%	-1%	7%
CCOC(=O)c1cc2c(=O)c3cc(C)ccc3oc2nc1C	nt	nt	1%	-8%
O=C(CCc1nc(-c2ccccc2)c(-c2ccccc2)o1)OCc1ccc(Br)cc1	28µM*	1%	2%	-19%
Cc1ccc(OCCOc2ccc(Br)cc2/C=N\NC(N)=O)cc1	0%	0%	0%	-8%
COc1ccccc1NS(=O)(=O)c1cc(C(=O)NCc2cccnc2)ccc1C	-4%	nt	-1%	-21%
Cc1ccc2[nH]c3c(c2c1)CCCC3=O	?	0%	-1%	21%
Oc1ccccc1/C=N/n1c(COc2ccccc2)n[nH]c1=S	35µM*	nt	-1%	-3%
Cn1c2ccccc2c2c(C(=O)N3CCN(c4ccccn4)CC3)cn(C3CCCC3)c(=O)c21	32µM*	4%	3%	-7%
COc1cccc(-c2nn(C)c3sc(C(=O)NCc4ccccn4)cc23)c1	28µM*	0%	1%	-1%
CCN(CC)C(=O)COc1ccc2c(c1)C(=O)CC(C)(C)O2	4%	1%	1%	-6%
CCCC(=O)OCC(=O)Nc1ccc(OC(F)F)cc1	-3%	5%	1%	42%
COc1cc(C2Nc3ccccc3C(=O)N2c2ccc(Cl)cc2)c(Cl)cc1OCC(=O)O (stereo not given)	28µM*	nt	1%	4%
CC(C)CN1C2CCCC1CC(NC(=S)NCc1ccco1)C2 (stereo not given)	nt	6%	0%	2%
CCCCc1c(O)c2ccccc2[nH]c1=O	25µM*	-1%	1%	-3%
N#Cc1nc(-c2ccc(F)cc2)oc1N1CCN(C(=O)c2ccco2)CC1	3.2µM*	-4%	0%	5%
CC(C)=NNC(=O)CN1C(=O)NC2NC(=O)NC21 (stereo not given)	28µM*	-1%	4%	1%
Cc1cc(S(=O)(=O)Nc2ccc(C(=O)NCC(C)(C)N3CCOCC3)cc2)ccc1F	-1%	-6%	-1%	-8%
Cc1cccc(S(=O)(=O)Nc2ccc(-c3cn4ccccc4n3)cc2)c1	28µM*	2%	4%	8%
C=CCNc1oc(-c2cccc3ccccc23)nc1C#N	3.2µM*	-4%	4%	-2%
Cc1nn(C)c(C)c1-c1c(C#N)c(N)nc2c1CCCCCC2	1.3µM*	3%	5%	17%
COc1ccc(NCc2cc3cc4c(cc3n(CC(=O)Nc3cc(C)cc(C)c3)c2=O)OCO4)cc1	24%	nt	nt	nt
O=C(N/N=C\c1ccc(Sc2ccccn2)o1)c1cccc(Br)c1	0%	0%	-2%	3.2µM*
O=CN1CCN(C2CC(=O)N(c3ccc(Br)cc3)C2=O)CC1 (stereo not given)	35µM*	2%	3%	7%
